Out of some 370,000 compounds screened, about 4,100 (1.1%) were called active.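 The calls were made as follows: active = inhibition above the mean over all tested compounds plus 3 SD (cut at about 3.6% in these data); inactive = the rest.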 The entries come from a sample that favours actives as a whole.
Experiment: relief of DAX-1 repression of SF-1 activity – cell-based, luminescence, SF-1 (NR5A1), full-length DAX-1, primary screen (AID 652010);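 also: 0% = DAX-1 cells with DMSO and 100% = cells lacking DAX-1 with DMSO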
Settings: HEK293T StAR-luciferase reporter, SF-1/DAX-1 repression relief; at 6.8 µM; stronger effect = higher value

inhibition, inactive:
O=C(Nc1nnc(-c2ccccc2F)s1)c1ccccc1F 0.85%
COc1ccc(C2=CN(Cc3ccccc3)C(c3ccc(OC)cc3)CC2=O)cc1 (stereo not given) -1.09%
Cn1cccc1C(=O)OCC(=O)NCCc1ccccc1 0.5%
COc1ccnc(NC(=S)N2CCN(c3ncc(C(F)(F)F)cc3Cl)CC2)c1 -0.4%
CC1CC(C)CN(CCC(=O)Nc2ccc3c(c2)CCC3)C1 (stereo not given) -0.49%
O=C(CCS(=O)(=O)c1cccc2nsnc12)N1CCN(c2ccccc2F)CC1 0.3%
COc1ccc(-c2cc(-c3nnc(SCc4ccc([N+](=O)[O-])cc4)n3N)[nH]n2)cc1 -1.87%
O=C(Nc1ccccc1)N1CCN(Cc2nc3ccccc3c(=O)[nH]2)CC1 -0.16%
COC(=O)c1ccc2nc(-c3ccccc3)c(Cc3ccc(OC)cc3C)n2c1 3.05%
Cc1ccc(C(=O)N2CCN(C3CCCCC3)CC2)s1 0.45%
COc1ccc(Nc2cc(=O)n(-c3ccccc3)c3c2c(=O)n(C)c(=O)n3C)cc1 0.33%
O=C(Nc1nc2ccc(Cl)cc2s1)c1cc(-c2ccc(Cl)cc2)nc2ccccc12 0.51%
C/C(=N\OC(=O)c1ccccc1)c1c(C)nc2cc(C)ccn12 -0.48%
CCOc1ccccc1-c1cc(C(=O)N/N=C(\C)c2cccnc2)c2ccccc2n1 1.24%
O=C(Nc1nonc1-c1ccc(Cl)cc1)c1ccco1 -0.6%
CC(C)Cc1cc(C(=O)Nc2cc(Br)ccc2O)no1 1.06%
COc1cccc(-c2cnc(OC(C)(C)C)nc2OC(C)(C)C)c1 -0.07%
C[C@H]1CCC/C=C/C(=O)c2c(O)cc(O)cc2CC(=O)O1 -6.29%
Cc1ccc(-c2nnc(SCC(=O)Nc3ccc(Oc4ccccc4)cc3)n2Cc2ccco2)cc1 -2.13%
CCOC(=O)c1c(S(=O)(=O)Nc2cccc(Cl)c2)c(C)n(C)c1C 1.63%
O=C(NC(=S)Nc1ccc(Br)cc1F)C1CCCCC1 3.34%
Nn1c(SCC(=O)N2c3ccccc3Sc3ccccc32)nnc1-c1n[nH]c2c1CCC2 -0.89%
CCCCCCCCN1C(=O)[C@@H](CC(=O)N2CCN(C(=O)OCC)CC2)C[C@@]2(C(=O)OC)C1=C[C@H](C1CCCC1)O[C@@H]2C 0.13%
CCOC(=O)c1cccc(NC(=O)CN(C)S(=O)(=O)c2ccc(-c3cocn3)s2)c1 -0.38%
O=C(CSc1nnc(CNC(=O)c2ccc(F)cc2)o1)Nc1ccc2c(c1)OCO2 -1.07%
O=C(N/N=C/C=C/c1ccco1)c1cccs1 0.78%
CCOC(=O)C1(Cc2ccccc2)CCN(Cc2cn(C(C)=O)c3ccccc23)CC1 -0.4%
CCOC(=O)C1CSCCS(=O)(=O)N1Cc1ccc(Cl)cc1 (stereo not given) -1.28%
O=C(NCCc1ccc(F)cc1)c1ccc(S(=O)(=O)N2CCCCC2)cc1 -1.79%
C/C(=N\NC(=O)c1ccc(NS(=O)(=O)c2cccs2)cc1)c1ccc2ccccc2c1 0.35%
O=C1CSC2=NCN(c3ccccc3)CN12 -0.05%
O=C(Nc1ccc(N2CCOCC2)c(Cl)c1)c1ccc(S(=O)(=O)N2CCOCC2)cc1 -0.43%
N#Cc1ccccc1OC[C@@H](O)CN1CCC(C(O)(c2ccccc2)c2ccccc2)CC1 -0.84%
C=CCN1[C@H](CC(C)C)COc2cccc(N3CCCC3)c2S1(=O)=O -1.88%
CCOc1ccc(-n2c(SCC(=O)Nc3cc(C)c(NC(=O)c4ccccc4)cc3OC)nnc2-c2cccs2)cc1 -3.08%
O=C(NCc1cccs1)C1CCN(S(=O)(=O)c2ccccc2[N+](=O)[O-])CC1 0.71%
O=C(CSc1nnc(-c2ccco2)o1)NCC(=O)c1ccccc1 1.51%
CCC(C)(C)C1CCC(=NNC(=O)c2ccc(Br)o2)CC1 (stereo not given) 1.82%
COc1ccc(C2CC(=O)C=C(NCC3CCCO3)C2)cc1 (stereo not given) -0.07%
CC(C)(C)NC(=O)Cn1cnc2cc([N+](=O)[O-])ccc2c1=O 0.18%
CCOC(=O)[C@@]12CCC3=C1N(CCC3)C(=O)[C@H](CC(=O)N1CCN(C(=O)c3ccco3)CC1)C2 0.29%
COc1cc(/C=C/C(=O)OCC(=O)NCCCc2ccccc2)ccc1O -0.2%
O=C(CCl)NC1CCCCN(Cc2cccc(C(F)(F)F)c2)C1=O (stereo not given) -3.93%
CCc1ccc(CN2C(=O)c3ccccc3C2C(=O)NCC2CCCO2)cc1 (stereo not given) -0.05%
CN1CCN(C(=O)c2ccc(NC(=O)c3ccc(Br)o3)cc2)CC1 0.03%
CCOC(=O)[C@]12CCCCC/C=C\1N(Cc1ccc(OC)cc1)C(=O)[C@H]2CC(=O)N1CCOCC1 -0.42%
CCCOc1ccc(-c2c(C(=O)N/N=C/c3ccco3)nnn2-c2nonc2N)cc1 -0.59%

inhibition, active:
Cc1ccc2cc(/C=N/Nc3ccc(C(=O)O)cc3)c(Cl)nc2c1 4.23%
CC(C)c1ccc(C=NNc2ccc([N+](=O)[O-])cn2)cc1 4.69%
CCOc1ccc(-c2nnc(-c3ccco3)o2)cc1 6.66%
O=C(Nc1cccc([N+](=O)[O-])c1)N1CCc2ccccc2C1 4.21%
CCOc1ccc(S(=O)(=O)Nc2cccc(C(=O)NCC3(N4CCCCC4)CCCCC3)c2)cc1 6.71%
O=C1C(C=NCC2CCCO2)=C(O)c2ccccc21 (stereo not given) 4.59%
c1ccc2sc(NN=C3CCCC3)nc2c1 4.11%
O=C(CCc1ccccc1)Nc1ncc([N+](=O)[O-])s1 4.52%
CC(=O)c1ccc(NC(=O)c2sc3nc4n(c(=O)c3c2C)CCCCC4)cc1 4%
COc1ccc(-c2csc(-c3cccs3)n2)cc1OC 7.97%
COc1ccc(CCOC2OC(CO)C(OC(=O)/C=C/c3ccc(O)c(OC)c3)C(O[C@H]3O[C@@H](C)[C@H](O)[C@@H](O)[C@H]3O)C2O)cc1O (stereo not given in full) 4.55%
CNCC(O)c1ccc(O)c(O)c1 (stereo not given) 5.84%
O=C(Nc1ccccc1)c1ccccc1Br 4.1%

From PubChem BioAssay AID652010 (The Scripps Research Institute Molecular Screening Center, 2013)
